Source: PubChem BioAssay (National Center for Advancing Translational Sciences (NCATS))
ATXN2 expr inh – ATXN2 expression inhibition; Potency, µM (titrated, usually from 57 µM), actives largely listed as inhibitors; 0.72% of 360,000 active; HEK-293 ATXN2-luciferase reporter, luminescence, 24 h; further: nearly all actives have a fitted effect of over 55% in size
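qHTS (up to 57 uM final) was run with 24 h compound exposure of reporter cells at 37 °C. Each well was multiplexed: SteadyGlo luminescence measured ATXN2-luciferase expression after a fluorogenic Gly-Phe-AFC viability readout (25 uM final).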
KB-3-1 tox – KB-3-1 parental cell cytotoxicity; KB-3-1 viability, CellTiter-Glo ATP luminescence, 72 h; Potency, µM (highest dose often 46.1 µM), most hits filed as cytotoxic; 1.4% of 400,000 active; further: nearly all actives have a fitted effect of over 60% in size
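KB-3-1 parental drug-naive adenocarcinoma cells in DMEM/10% FBS, incubated 72 h at 37 C with pin-transferred compounds across a concentration series. Viability by CellTiter-Glo luminescence; concentration-response curves fitted after normalization.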
ATXN viability – viability counter-screen for ATXN expression inhibitors | Potency, µM (titrated, usually from 56.7 µM), hits mostly cytotoxic | 0.49% of 400,000 active | S2 cells (HEK-293 line with an ATXN2-luciferase reporter) viability, CellTiter-Fluor protease fluorescence, 24 h; further: nearly all actives have a fitted effect of over 40% in size
KB-V1 MDR tox – KB-V1 MDR subline cytotoxicity. KB-V1 MDR cells viability, CellTiter-Glo, 72 h. Potency, µM (titrated, usually from 46.1 µM), most hits filed as cytotoxic. 3.4% of 400,000 active. AID 1347076; further: nearly all actives have a fitted effect of over 60% in size
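Drug-selected KB-V1 cells, grown in DMEM lacking phenol red with 10% FBS, receive compound titrations; after three days at 37 degrees C, surviving cell ATP is quantified by CellTiter-Glo luminescence and responses normalized and curve-fitted.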
HT1080-NT tox – kills 2HG-producing HT-1080-NT fibrosarcoma cells | HT-1080-NT fibrosarcoma viability, CellTiter-Glo ATP luminescence, 48 h | Potency, µM (top dose mostly 46.1 µM), actives largely listed as cytotoxic | 1.6% of 360,000 active | AID 686970;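 further: NT is the 2HG producing partner of a matched IDH1 knockdown line; nearly all actives have a fitted effect of over 55% in size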
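Luminescent CellTiter-Glo readout after 48 hours of compound exposure at 37 degrees C defined viability of HT-1080-NT cells. Activity was normalized to DMSO wells and cell-free media wells; concentration-response curves were fitted and assigned curve classes.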
HT1080 IDH1KD tx – toxicity to HT-1080 IDH1 knockdown cells (counter line). HT-1080 IDH1 knockdown viability, ATP luminescence, 48 h. Potency, µM (top dose mostly 46.1 µM), actives largely listed as cytotoxic. 2% of 360,000 active
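Viability of IDH1-knockdown HT-1080 fibrosarcoma cells was assessed by CellTiter-Glo after 48 h at 37 °C with titrated compound; concentration-effect curves were classified by fit quality and response size.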
Hits are given with their value; – = inactive; ? = inconclusive; · = not tested or not shown; [ ] = another dose, or the depositor's remark. Rows were chosen to be rich in hits. Some 6.2% of all compounds tested hit in one or more screens of this group. The call rests on the fitted dose curve; in most records, active means well fitted curve in the direction sought with a large enough effect; inconclusive means small, poorly fitted or top-dose-only effect, or another doubt; inactive means no such curve, though single readings can be large; an effect the other way counts as inactive or inconclusive.

SMILES	ATXN2 expr inh	KB-3-1 tox	ATXN viability	KB-V1 MDR tox	HT1080-NT tox	HT1080 IDH1KD tx
CC1CC(C)CN(Cc2nc(N)nc(Nc3ccccc3)n2)C1 (centres undefined)	–	–	–	–	–	–
COc1cc(OC)c(-c2oc3ccccc3c(=O)c2O)c(OC)c1	?	8.2µM	–	?	?	?
O=C(NC1CCCC1)c1cn(C2CCCN(Cc3ccc4c(c3)OCCO4)C2)nn1 (centres undefined)	·	·	–	·	·	·
O=C(CN(C1CC1)S(=O)(=O)c1ccc(S(=O)(=O)N2CCCCCC2)cc1)Nc1ccccc1	?	–	–	–	?	?
O=C(NCCc1nc2ccccc2n1CCOc1ccc2ccccc2c1)C1CCCCC1	·	–	·	–	·	·
O=C(CCOc1ccccc1)NO	·	·	·	·	–	–
COc1ccc(C(=O)C=Cc2ccc(OCc3ccccc3)c(OC)c2)cc1OC	·	?	–	?	?	?
CCOC(=O)C1(N(CC)CC)Sc2cc(C)ccc2NC1=O (centres undefined)	–	?	–	10.3µM	?	?
Cc1ccc(CN2CCC(CNC(=O)c3cnn(-c4ccccc4)c3C3CCN(C(=O)OC(C)(C)C)CC3)CC2)cc1	·	–	·	–	·	·
Cn1cc(C(=O)c2ccc(Cl)cc2Cl)cc1C(=O)N/N=C(\N)COc1ccccc1	–	–	–	?	–	–
Cc1cccc(C)c1OCC(=O)Nc1oc(-c2ccccc2)c(-c2ccccc2)c1C#N	–	?	–	16.4µM	?	–
Cc1cccc2cc(CN(CC3CCCO3)C(=O)c3ccccc3F)c(N(C)C)nc12 (centres undefined)	·	·	–	·	·	·
COc1ccccc1OCCCCN1CCN(C(c2ccccc2)c2ccccc2)CC1	–	?	?	?	?	18.4µM
CCOC(=O)c1[nH]c(C)c(C(=O)Nc2ccc(C)cc2C)c1C	–	2.59µM	–	3.66µM	?	11.6µM
Cc1c(C(=S)Nc2ccccc2)cnn1-c1ccccc1	–	–	–	21µM	–	–
OC1(C#Cc2c(-c3ccsc3)oc3ccc(N4CCOCC4)cc23)CCCCC1	–	?	?	–	?	?
CCOc1ccc(-c2cn3c(n2)sc2cc(C(=O)NCCCc4ccccc4)ccc23)cc1	–	–	–	–	·	·
O=C(NC1CCN(C(=O)N2c3ccccc3Sc3ccccc32)CC1)c1ccco1	–	?	?	–	?	20.6µM
O=C(CN1C(=O)C2(SCC(=O)N2c2cccc(F)c2)c2ccccc21)NCCc1ccccc1 (centres undefined)	–	–	–	–	·	·
N#Cc1c(-c2ccccc2)c(C#N)c2nc3ccccc3n2c1N	–	–	·	–	–	–
COC(=O)c1cc(-c2ccc(C)cc2)c2c(=O)n(C)c(=O)n(C)c2n1	–	–	–	–	·	·
COc1ccc(OC)c(N2C(=O)CC(Cc3cc(C)cc(C)c3)C2=O)c1 (centres undefined)	–	6.5µM	–	?	?	?
CCCSc1nc2sc3c(c2c(=O)n1-c1ccccc1)CCC(C)C3 (centres undefined)	–	–	–	–	·	·
Cc1cccnc1-c1cccc2c1OC(CNC(=O)Cc1c(C)noc1C)C2 (centres undefined)	·	·	–	·	·	·
Cc1cc(C)c(C#N)c(Sc2nc(C)c([N+](=O)[O-])c(C)c2C#N)n1	22µM	?	20µM	–	16µM	4.6µM
SMILES	ATXN2 expr inh	KB-3-1 tox	ATXN viability	KB-V1 MDR tox	HT1080-NT tox	HT1080 IDH1KD tx
O=c1[nH]c(Nc2nc3ccccc3o2)nc2c1CCCC2	?	–	?	?	2.24µM	3.98µM
COC(=O)c1cc(OC)c(OC)c(OC)c1NC(=O)c1cc(=O)n(C)c(=O)n1C	–	–	–	–	·	·
CCCCN1CC[C@H]2C=CC[C@@H](C(=O)NCc3cccnc3)[C@H]2C1=O	·	–	·	–	·	·
N#Cc1nc(-c2ccc(OCc3ccccc3Cl)cc2)oc1N1CCC(C(N)=O)CC1	·	–	·	?	·	·
Cc1nc2cc(-c3sccc3-n3cccc3)nn2c(C)c1C	–	–	?	16.4µM	–	–
COc1ccc2nc3sc(C(=O)N4CCN(C)CC4)cc3cc2c1	–	–	–	–	–	–
COc1cccc(-c2nnc(SCC(=O)NC3CCCCC3)o2)c1	–	?	–	–	·	·
Cc1ccc(C)n1-c1cccc(NC(=O)c2ccccc2)c1	–	–	–	23µM	–	–
O=[N+]([O-])c1cc(Cl)cc(/C=N\Nc2ccccn2)c1O	7.08µM	?	?	–	?	?
COc1cc(/C=C2\SC(N)=NC2=O)cc(Cl)c1O	·	–	?	–	–	–
Cc1cc(C)n2ncc(C(=O)NC(C)C)c2n1	·	–	·	–	·	·
CCCS(=O)(=O)c1nnnn1-c1cccc(OC)c1	?	–	·	–	10µM	6.31µM
O=C(Nc1nnc(-c2ccc3c(c2)CCCC3)o1)c1c(F)cccc1F	–	–	–	?	–	–
CCc1noc(-c2ccc(N3CCCCC3)c([N+](=O)[O-])c2)n1	–	–	–	–	·	·
O=C(Nc1ccncc1)c1ccc(-c2ccccc2)cc1	·	23µM	?	–	–	–
O=C(NNC(=O)c1ccccc1O)c1ccc(S(=O)(=O)Nc2ccccc2F)cc1	?	?	–	–	23µM	?
COc1cc(C(=O)N2CCN(CCc3ccccn3)CC2)cc(OC)c1OC	–	–	–	–	·	·
O=C(NCC1(N2CCCCC2)CCCCC1)c1ccc(-n2cc(NC(=O)c3cccnc3)cn2)cc1	·	·	–	·	·	·
O=C(Nc1nc2ccccc2[nH]1)NC1CCCCC1	–	–	–	–	–	–
Cc1csc(NC(=O)CSc2nnc3c4ccccc4nc(C(C)(C)C)n23)n1	?	?	?	?	5µM	6.3µM
CN(C)c1ccc(CCC2C=Cc3ccccc32)cc1 (centres undefined)	·	–	·	–	·	·
Cc1ccc(Cc2c(-c3ccco3)nc3c4ccccc4ccn23)cc1	–	–	?	?	23µM	21µM
CC1CCCCN1C(=O)CSc1nnc(-c2ccccc2Cl)o1 (centres undefined)	–	–	–	–	·	·
COc1ccc(/C=N/Nc2nonc2N)cc1	–	?	–	21µM	–	–
COC(=O)c1c[nH]c2c1-c1cc(C(=O)OCc3ccccc3)n(S(=O)(=O)c3ccc(C)cc3)c1C(=O)C2=O	?	2.9µM	?	5.8µM	?	21µM
Cc1ccnc(NC(=O)/C=C/c2cccs2)c1	–	?	–	11.6µM	?	?
CCOc1cc(-c2cc(-c3ccc(C)cc3)nc(N)c2C#N)ccc1O	?	5.8µM	?	8.2µM	8.9µM	13µM
